The full list was thinned out, with the strongest signals kept by preference.
Tests used:
Test in all cases: glycan array binding signal (z-score within array); higher = stronger binding
Conditions in all cases: glycan notation: IUPAC condensed, linker removed
[1] = biological target: Fuc(a1-2)[Gal(a1-3)]Gal(b1-4)GlcNAc(b1-3)GalNAc
Method in brief: (§1)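 Glycan array binding is given as a within-array Z-score, which can be read as non-binding when negative. The arrays, 3228 of them, came from the Consortium for Functional Glycomics database and were retained only where the protein sequence was available. Z-scores were averaged across arrays of the same protein sequence at different concentrations or buffers and across linkers.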

[2] = biological target: Gal(a1-3)Gal(b1-3)GlcNAc(b1-3)GalNAc
Method in brief: as §1

Gal(a1-4)Gal(b1-4)Glc = biological target: Gal(a1-4)Gal(b1-4)Glc
Method in brief: as §1

Gal(a1-6)Glc = biological target: Gal(a1-6)Glc
Method in brief: as §1

[3] = biological target: Gal(b1-3)GlcNAc(a1-6)Gal(b1-4)GlcNAc
Method in brief: as §1

[4] = biological target: Gal(b1-3)GlcNAc(b1-2)Man(a1-3)[Gal(b1-3)GlcNAc(b1-2)Man(a1-6)]Man(b1-4)GlcNAc(b1-4)GlcNAc
Method in brief: as §1

[5] = biological target: Gal(b1-3)GlcNAc(b1-3)GalNAc
Method in brief: as §1

[6] = biological target: Gal(b1-3)[Fuc(a1-4)]GlcNAc(b1-3)Gal(b1-4)[Fuc(a1-3)]GlcNAc
Method in brief: as §1

[7] = biological target: Gal(b1-3)[GlcNAc(b1-6)]GalNAc
Method in brief: as §1

[8] = biological target: Gal(b1-4)GlcNAc(b1-2)Man(a1-3)Man(b1-4)GlcNAc(b1-4)GlcNAc
Method in brief: as §1

[9] = biological target: Gal(b1-4)GlcNAc(b1-2)Man(a1-3)[Gal(b1-4)GlcNAc(b1-2)Man(a1-6)]Man(b1-4)GlcNAc(b1-4)GlcNAc
Method in brief: as §1

[10] = biological target: Gal(b1-4)GlcNAc(b1-2)Man(a1-3)[Gal(b1-4)GlcNAc(b1-2)Man(a1-6)]Man(b1-4)GlcNAc(b1-4)[Fuc(a1-6)]GlcNAc
Method in brief: as §1

[11] = biological target: Gal(b1-4)GlcNAc(b1-2)Man(a1-3)[Gal(b1-4)GlcNAc(b1-2)][GlcNAc(b1-4)]Man(b1-4)GlcNAc(b1-4)GlcNAc
Method in brief: as §1

[12] = biological target: Gal(b1-4)GlcNAc(b1-2)Man(a1-3)[GlcNAc(b1-2)Man(a1-6)]Man(b1-4)GlcNAc(b1-4)GlcNAc
Method in brief: as §1

[13] = biological target: Gal(b1-4)GlcNAc(b1-2)Man(a1-3)[Man(a1-6)]Man(b1-4)GlcNAc(b1-4)GlcNAc
Method in brief: as §1

Gal3S6S(b1-4)GlcNAc6S = biological target: Gal3S6S(b1-4)GlcNAc6S
Method in brief: as §1

Gal6S(b1-4)GlcNAc = biological target: Gal6S(b1-4)GlcNAc
Method in brief: as §1

GalNAc(b1-6)GalNAc = biological target: GalNAc(b1-6)GalNAc
Method in brief: as §1

Glc(a1-6)Glc(a1-6)Glc = biological target: Glc(a1-6)Glc(a1-6)Glc
Method in brief: as §1

GlcA(b1-3)Gal = biological target: GlcA(b1-3)Gal
Method in brief: as §1

GlcNAc(b1-3)Gal = biological target: GlcNAc(b1-3)Gal
Method in brief: as §1

GlcNAc(b1-4)GlcNAc = biological target: GlcNAc(b1-4)GlcNAc
Method in brief: as §1

[14] = biological target: GlcNAc6S(b1-3)Gal(b1-4)GlcNAc
Method in brief: as §1

[15] = biological target: Man(a1-2)Man(a1-2)Man(a1-6)[Man(a1-3)]Man
Method in brief: as §1

[16] = biological target: Man(a1-2)Man(a1-3)[Man(a1-2)Man(a1-6)]Man(a1-6)[Man(a1-2)Man(a1-2)Man(a1-3)]Man
Method in brief: as §1

Man(b1-4)GlcNAc = biological target: Man(b1-4)GlcNAc
Method in brief: as §1

Neu5Ac(a2-3)GalNAc = biological target: Neu5Ac(a2-3)GalNAc
Method in brief: as §1

[17] = biological target: Neu5Ac(a2-6)Gal(b1-4)GlcNAc(b1-2)Man(a1-3)[Man(a1-6)]Man(b1-4)GlcNAc(b1-4)GlcNAc
Method in brief: as §1

[18] = biological target: Neu5Ac(a2-6)Gal(b1-4)GlcNAc(b1-2)Man(a1-6)[Gal(b1-4)GlcNAc(b1-2)Man(a1-3)]Man(b1-4)GlcNAc(b1-4)GlcNAc
Method in brief: as §1

[19] = biological target: Neu5Ac(a2-6)Gal(b1-4)GlcNAc(b1-2)Man(a1-6)[GlcNAc(b1-2)Man(a1-3)]Man(b1-4)GlcNAc(b1-4)GlcNAc
Method in brief: as §1

[20] = biological target: Neu5Ac(a2-6)GlcNAc(b1-4)GlcNAc(b1-4)GlcNAc
Method in brief: as §1

Neu5Ac(a2-8)Neu5Ac = biological target: Neu5Ac(a2-8)Neu5Ac
Method in brief: as §1

B1: ASAL (Allium sativum), P83886 (protein)
chain: MGRTTSSPKAMMRIATVAAILTILASTCMARNVLTNGEGLYAGQSLDVEQYKFIMQDDCNLVLYEYSTPIWASNTGVTGKNGCRAVMQRDGNFVVYDVNGRPVWASNSVRGNGNYILVLQKDRNVVIYGSDIWSTGTYRRSVGGAVVMAMNGTVDGGSVIGPVVVNQNVTAAIRKVGTGAA
In the case of B1, the “glycan array binding signal (z-score)” value [1] is reported as -0.201, the “glycan array binding signal (z-score)” value [2] is reported as -0.206 and the “glycan array binding signal (z-score)” value (Gal(a1-4)Gal(b1-4)Glc) is reported as -0.282. The “glycan array binding signal (z-score)” value (Gal(a1-6)Glc) was -0.285, the “glycan array binding signal (z-score)” value [3] was -0.252 and the “glycan array binding signal (z-score)” value [4] was -0.113. For the same binder, the “glycan array binding signal (z-score)” value [5] was -0.178, the “glycan array binding signal (z-score)” value [6] was -0.218 and the “glycan array binding signal (z-score)” value [7] was -0.267. For the same binder, the “glycan array binding signal (z-score)” value [8] was 6.55, the “glycan array binding signal (z-score)” value [9] was 5.54 and the “glycan array binding signal (z-score)” value [10] was 7.04. The “glycan array binding signal (z-score)” value [11] was -0.228, the “glycan array binding signal (z-score)” value [12] was 5.91 and the “glycan array binding signal (z-score)” value [13] was 7.21. The “glycan array binding signal (z-score)” value (Gal3S6S(b1-4)GlcNAc6S) was -0.238, the “glycan array binding signal (z-score)” value (Gal6S(b1-4)GlcNAc) was -0.193 and the “glycan array binding signal (z-score)” value (GalNAc(b1-6)GalNAc) was -0.24. For the same binder, the “glycan array binding signal (z-score)” value (Glc(a1-6)Glc(a1-6)Glc) was -0.234, the “glycan array binding signal (z-score)” value (GlcA(b1-3)Gal) was 5.39 and the “glycan array binding signal (z-score)” value (GlcNAc(b1-3)Gal) was -0.3. For the same binder, the “glycan array binding signal (z-score)” value (GlcNAc(b1-4)GlcNAc) was -0.252, the “glycan array binding signal (z-score)” value [14] was -0.065 and the “glycan array binding signal (z-score)” value [15] was 2.53. The “glycan array binding signal (z-score)” value [16] was 4.09, the “glycan array binding signal (z-score)” value (Man(b1-4)GlcNAc) was -0.236 and the “glycan array binding signal (z-score)” value (Neu5Ac(a2-3)GalNAc) was -0.276. The “glycan array binding signal (z-score)” value [17] was 0.085, the “glycan array binding signal (z-score)” value [18] was 4.59 and the “glycan array binding signal (z-score)” value [19] was 5.01. The “glycan array binding signal (z-score)” value [20] was -0.29 and the “glycan array binding signal (z-score)” value (Neu5Ac(a2-8)Neu5Ac) was -0.25.

From the supplement of paper PMC8728848
